Screening data as filed in PubChem.
HepG2 viability: counter-screen for TGF-b inhibitors: cytotoxicity in HepG2 cells | HepG2 CAGA-GFP viability, ATP luminescence, 18 h | Potency, µM (series often up to 46.1 µM), hits mostly cytotoxic | 0.76% of 410,000 active | AID 588856
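HepG2 CAGA-GFP cells (1000/well, DMEM with 1% FBS) received compound, then TGF-beta at 500 pg/mL final, and were incubated 18 hours at 37 degrees C. Viability was read by CellTiter-Glo luminescence. Media-only wells were set as complete cell-killing and DMSO as no toxicity.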
IL1B secr inh: inhibitors of inflammasome signaling (IL-1 beta secretion). AID 743279. activity change, % at 57.5 µM. 4.7% of 360,000 active. THP-1 LPS/ATP IL-1B secretion, AlphaLISA, 16 h; active compounds read low; in the data active = activity change below about -50%; inconclusive = mostly about -30% to -49%
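THP-1 cells pretreated 1 hr with compounds (up to 57.5 uM final), then stimulated with LPS (250 ng/mL final) plus ATP (1.25 mM final); secreted IL-1B measured by AlphaLISA after 16 hr, decreased signal indicating inhibition.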
TDP1 cell CPT: DT40-hTDP1 cell growth loss with CPT; chicken DT40 Tdp1-/-;hTDP1 cells + 20 nM CPT, ATP luminescence, 48 h; Potency, µM (top dose mostly 46.2 µM), usual class: inhibitors; 12% of 420,000 active; AID 686979; also: nearly all actives have a fitted effect of over 55% in size
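Cell growth measured by CellTiter-Glo luminescence after a minimum 48 h, 37 C compound exposure with 20 nM CPT in Tdp1-knockout DT40 cells stably expressing hTDP1, seeded 400/well; qHTS titration format.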
DT40 TDP1 no CPT: qHTS for Inhibitors of human tyrosyl-DNA phosphodiesterase 1 (TDP1): qHTS in cells in absence of CPT | 15% of 420,000 active | AID 686978, 2013 | Potency, µM (series often up to 46.2 µM), most hits filed as inhibitors | DT40 Tdp1-/- hTDP1 cells, no CPT, ATP luminescence, 48 h; also: nearly all actives have a fitted effect of over 55% in size
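A cellular qHTS used chicken DT40 cells lacking endogenous Tdp1 but carrying stably transfected human TDP1. Compounds were applied without camptothecin, and cell growth kinetics were judged by ATP-dependent luminescence after ≥48 hr.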
TDP1 block: blocks human tyrosyl-DNA phosphodiesterase 1; recombinant TDP1, AlphaScreen DNA substrate cleavage; 0.28% of 350,000 active; Q9NUW8; Potency, µM (highest dose often 130 µM), usual class: inhibitors; AID 485290; also: nearly all actives have a fitted effect of over 40% in size
Target sequence (Q9NUW8 whole entry, looked up): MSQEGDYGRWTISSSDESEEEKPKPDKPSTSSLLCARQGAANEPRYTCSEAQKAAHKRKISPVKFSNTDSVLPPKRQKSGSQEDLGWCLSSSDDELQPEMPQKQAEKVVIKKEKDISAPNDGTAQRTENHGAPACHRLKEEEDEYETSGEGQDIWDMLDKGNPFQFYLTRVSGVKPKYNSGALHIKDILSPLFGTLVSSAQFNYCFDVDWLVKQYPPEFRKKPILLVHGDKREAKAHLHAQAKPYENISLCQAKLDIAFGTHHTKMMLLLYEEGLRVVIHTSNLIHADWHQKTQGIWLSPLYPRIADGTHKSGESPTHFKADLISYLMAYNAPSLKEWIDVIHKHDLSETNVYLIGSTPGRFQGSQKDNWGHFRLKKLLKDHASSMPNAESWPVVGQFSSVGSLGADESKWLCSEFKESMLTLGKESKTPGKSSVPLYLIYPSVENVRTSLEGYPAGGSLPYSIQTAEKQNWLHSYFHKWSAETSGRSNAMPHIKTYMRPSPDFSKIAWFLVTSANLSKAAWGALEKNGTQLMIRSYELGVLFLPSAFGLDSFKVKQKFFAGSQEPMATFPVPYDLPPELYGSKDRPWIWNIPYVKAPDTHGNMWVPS
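Signal: AlphaScreen proximity between streptavidin donor and anti-FITC acceptor beads on intact substrate. Reaction: Tdp1 1 nM, substrate 15 nM final, 5 min RT after 15 min compound preincubation.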
TGFb SMAD3 inh: inhibitors of TGF-b signaling | HepG2 CAGA-GFP TGF-b/SMAD3 reporter, GFP fluorescence, 18 h; TGF-beta stimulated, 500 pg/mL final | Potency, µM (top dose mostly 46.1 µM), usual class: inhibitors | 1.2% of 410,000 active | AID 588855; also: nearly all actives have a fitted effect of over 65% in size
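Inhibition of TGF-beta-driven CAGA-GFP reporter expression in HEPG2 cells is measured by cellular GFP fluorescence after 18 h stimulation with 500 pg/mL recombinant TGF-beta in 1% FBS medium at 37 degrees C.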
Large screens that a line does not name were inactive. Most compounds without a hit are left out; they make up all but 18% or so of the library. Unless noted, calls follow the shape of the dose curve; as a rule, active = well fitted curve in the direction sought with a large enough effect; inconclusive = small, poorly fitted or top-dose-only effect, or another doubt; inactive = no such curve, though single readings can be large; an effect the other way counts as inactive or inconclusive.

COc1ccc(C(=O)/C=C/c2ccc(OC)cc2OC)c(O)c1	TDP1 cell CPT inconclusive, DT40 TDP1 no CPT inconclusive
CC1(C)C(=O)N(CCN2CCC(C(=O)c3ccc(F)cc3)CC2)c2ccccc21	TDP1 cell CPT 13µM, DT40 TDP1 no CPT 15µM
CCc1ccc2[nH]c3nc(SCCN4CCOCC4)nnc3c2c1	TDP1 cell CPT inconclusive, DT40 TDP1 no CPT 23µM (no result: TDP1 block)
Cc1ccc(F)cc1C(=O)N1CCCCC1c1cc(C(=O)NC(C)C)no1 (configuration not stated)	IL1B secr inh -55.7 (no result: TDP1 block)
CCCc1cc(=O)oc2c(C)c(O[C@@H]3O[C@H](CO)[C@@H](O)[C@H](O)[C@H]3O)ccc12	TDP1 cell CPT inconclusive, DT40 TDP1 no CPT 7.3µM (no result: TDP1 block)
COc1cccc(-c2nnc(NC(=O)c3cccc(F)c3)o2)c1	TDP1 cell CPT 3.26µM, DT40 TDP1 no CPT 3.26µM, TGFb SMAD3 inh inconclusive (no result: TDP1 block)
CCOC(=O)c1cnc2c(C)cc(C)cc2c1NCCc1ccc(OC)c(OC)c1	TDP1 cell CPT 21µM, DT40 TDP1 no CPT 23µM (no result: IL1B secr inh, TDP1 block)
COc1ccccc1-c1nnc(NC(=O)c2ccccc2F)o1	TDP1 cell CPT inconclusive, DT40 TDP1 no CPT inconclusive
Cn1c(=O)c(C(=O)NCC2CCCO2)c(O)c2ccccc21 (configuration not stated)	DT40 TDP1 no CPT inconclusive
COC(=O)CCSc1cc(NCCCOC(C)=O)c([N+](=O)[O-])c2nonc12	TDP1 cell CPT 5µM, DT40 TDP1 no CPT 5µM, TGFb SMAD3 inh inconclusive (no result: IL1B secr inh)
CCCCCCCCCC(=O)NNC(=O)c1c(O)c2ccccc2n(CC)c1=O	TDP1 cell CPT inconclusive, DT40 TDP1 no CPT 8.2µM, TGFb SMAD3 inh inconclusive
CC12CCC(C(=O)Nc3ccc(Br)cn3)(OC1=O)C2(C)C (configuration not stated)	HepG2 viability 4.5µM
O=C(c1ccc(Nc2nc3ccccc3n3nnnc23)cc1)N1CCN(c2cccc(C(F)(F)F)c2)CC1	TDP1 cell CPT inconclusive, DT40 TDP1 no CPT 18.4µM (no result: IL1B secr inh)
COc1ccc(C(=O)Nc2sc3c(c2C#N)CCN(C(C)=O)C3)cc1	TDP1 cell CPT 3.3µM, DT40 TDP1 no CPT 4.1µM
Cc1nn(C)c2c1c(C(F)(F)F)cc(=O)n2C(C)C(=O)NCCc1ccccc1 (configuration not stated)	TDP1 cell CPT 0.18µM (no result: IL1B secr inh)
CC(C)NC(=O)c1ccccc1NC(=O)/C=C/c1ccc([N+](=O)[O-])cc1	none
CC(C)c1cc(Cn2c3ccccc3c(=O)n2C(C)Cn2cc(-c3ccc(C(C)(C)C)cc3)nn2)on1 (configuration not stated)	TDP1 cell CPT inconclusive, DT40 TDP1 no CPT 15µM (no result: HepG2 viability, TDP1 block, TGFb SMAD3 inh)
COc1ccc(-c2ncnc(C(F)(F)F)c2-c2csc(C)n2)c(O)c1	none
O=C(/C=C/c1ccccc1Cl)c1ccccc(=O)c1O	IL1B secr inh -97, TDP1 cell CPT 2.9µM, DT40 TDP1 no CPT 4.1µM, TGFb SMAD3 inh inconclusive
Cc1cc(C)nc(NC(N)=NCCc2c[nH]c3ccccc23)n1	IL1B secr inh -94.7, TDP1 cell CPT 20.6µM, DT40 TDP1 no CPT 9.2µM, TGFb SMAD3 inh inconclusive
CC1(C)OC(=CC=Nc2ccc(Cl)cc2)OC1(C)C	DT40 TDP1 no CPT inconclusive
CCCCCOc1ccc(C(=O)NCC(=O)NCC(=O)OCC)cc1	TDP1 cell CPT 18µM, DT40 TDP1 no CPT 21µM
CNCCCOc1cc(C)cc(C)c1C	TDP1 cell CPT inconclusive, DT40 TDP1 no CPT inconclusive
COc1cccc(-c2nc(CS(=O)(=O)CC(=O)NCCN3CCOCC3)c(C)o2)c1	none
Cc1cc(NC(=O)c2ccc3c(c2)C(=O)N(C)C3=O)no1	none
O=C(NCc1ccccc1Cl)C1CCC(CNS(=O)(=O)c2ccc(Cl)cc2)CC1 (configuration not stated)	none (no result: IL1B secr inh)
Cc1[nH]c2ccccc2c1C1(O)C(=O)N(Cc2ccccc2)c2ccc(Br)cc21 (configuration not stated)	TDP1 cell CPT 4.11µM, DT40 TDP1 no CPT 4.61µM, TGFb SMAD3 inh inconclusive (no result: IL1B secr inh)
CC(=O)N1CCc2cc(S(=O)(=O)NC(CC(C)C)C(=O)NCCc3ccc(C)cc3)ccc21 (configuration not stated)	none (no result: IL1B secr inh)
COc1cc(Nc2nc3c(S(=O)(=O)c4cccc(Cl)c4)nnn3c3ccsc23)cc(OC)c1	TDP1 cell CPT 9.2µM, DT40 TDP1 no CPT 7.3µM (no result: IL1B secr inh)
NC(=O)CCCCC(N)=O	none (no result: HepG2 viability, IL1B secr inh, TDP1 cell CPT, DT40 TDP1 no CPT, TGFb SMAD3 inh)
O=C(NNC(=O)C1COc2ccccc2O1)c1ccccc1O (configuration not stated)	TDP1 cell CPT inconclusive, DT40 TDP1 no CPT 16µM
CC(=O)c1c(C)oc2ccc(N(C(C)=O)S(=O)(=O)c3ccc(Cl)c([N+](=O)[O-])c3)cc12	IL1B secr inh -117, TDP1 cell CPT inconclusive, DT40 TDP1 no CPT inconclusive
O=C(/C=C/c1ccc(Cl)cc1)NCc1ccco1	TDP1 cell CPT inconclusive, DT40 TDP1 no CPT inconclusive
COc1cccc(C(=O)Cn2c(N3CCCCC3)nc3c2c(=O)n(C)c(=O)n3C)c1	TDP1 cell CPT inconclusive, DT40 TDP1 no CPT 18µM
O=C(O)c1ccc2nc(-c3ccccc3)c(-c3ccccc3)nc2c1	none
FC(F)(F)c1nc2ccccc2n2c(-c3ccc(Cl)cc3Cl)nnc12	TDP1 cell CPT 21µM, DT40 TDP1 no CPT 21µM, TGFb SMAD3 inh inconclusive
COc1ccc(C2=NOC(Cn3nc(C(=O)NCc4ccc(C)cc4)cc3-c3ccccc3)C2)cc1 (configuration not stated)	TDP1 cell CPT inconclusive, DT40 TDP1 no CPT 21µM, TGFb SMAD3 inh inconclusive
